Test systems include NCI-H23 lung; NCI-H226 lung; NCI-H322M lung; HOP-62 NSCLC; NCI-H460 lung; HOP-92 NSCLC; NCI-H522 lung; A549/ATCC NSCLC; 786-0 renal; COLO 205 colon; DU-145 prostate; K-562 leukemia; MALME-3M melanoma; MDA-MB-231 breast; RXF 393 renal; SF-295 CNS; SF-539 CNS; UACC-257 melanoma; M14 melanoma; SF-268 CNS.
Common to all, as to assay: NCI-60 one-dose screen, 48 h (100 = growth as untreated, 0 = no growth, -100 = all killed)
Details in all cases: 10 µM unless noted

The structures appear in SMILES notation. This is part of a sample that, as a whole, favours compounds with a hit. Of some 83,000 tested, about 20% had one in any assay.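 Plates (96-well) were seeded with cells, treated with compound at one concentration, and incubated for 48 hours before percent growth was determined.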 A number with no mark means an inactive call. The source made the active and inactive calls. The calls were made as follows: active = growth percent below 10; inactive = the rest.

In the case of `Cc1ccc(Cc2c(C=O)nc(N)[nH]c2=O)c2ccccc12`, the growth in the experiment on NCI-H23 lung is 97.7%; with NCI-H226 lung it was 98.6%; with NCI-H322M lung it was 119%; with HOP-62 NSCLC it was 96.2%; in the experiment on NCI-H460 lung, 109%; with HOP-92 NSCLC, 91.9%. Further, the growth in the experiment on NCI-H522 lung is 118%; in the experiment on A549/ATCC NSCLC, 86.6%; in the experiment with 786-0 renal, 89.8%; in the experiment with COLO 205 colon it was 95.5%; with DU-145 prostate, 113%; in the experiment with K-562 leukemia, 107%. The growth was 98.2% in the experiment on MALME-3M melanoma; 107% in the experiment with MDA-MB-231 breast; 106% with RXF 393 renal; 118% in the experiment on SF-295 CNS; 102% in the experiment on SF-539 CNS; 93.2% in the experiment on UACC-257 melanoma. Also, in the experiment on M14 melanoma, the growth is 101%.
Turning to `Cc1ccc(-c2cc3nc(C(Cl)Cl)nc(-c4cccnc4)n3n2)cc1`, the growth is -32.5% (active) in the experiment with NCI-H23 lung; 75.7% in the experiment with NCI-H226 lung; 18.2% with NCI-H322M lung; -8% (active) in the experiment on HOP-62 NSCLC; -10.5% (active) in the experiment on NCI-H460 lung; -2.25% (active) in the experiment with HOP-92 NSCLC. The growth in the experiment with NCI-H522 lung is 4.51% (active); in the experiment on A549/ATCC NSCLC, -14.2% (active); in the experiment with 786-0 renal, 69.5%; in the experiment on COLO 205 colon, -82.6% (active); with DU-145 prostate it was -22% (active); in the experiment on K-562 leukemia, 9.52% (active). The growth in the experiment on MALME-3M melanoma was 5.51% (active); in the experiment with MDA-MB-231 breast, 2.53% (active); in the experiment on SF-268 CNS, 25.7%; in the experiment on SF-295 CNS it was 4.01% (active); with SF-539 CNS, 63%; in the experiment on UACC-257 melanoma, 86%. Moreover, in the experiment with M14 melanoma, the growth is 61%.
In the case of `O=S(=O)(NCCNc1nccc(-c2c(-c3cccc(O)c3)nc3sccn23)n1)c1ccc(F)cc1`, the growth with NCI-H23 lung is 87%; in the experiment on NCI-H226 lung, 91.8%; with NCI-H322M lung it was 90.4%; in the experiment on HOP-62 NSCLC it was 103%; in the experiment with NCI-H460 lung it was 67.3%; in the experiment on HOP-92 NSCLC it was 92.8%. The growth was 64.4% with NCI-H522 lung; 52% in the experiment on A549/ATCC NSCLC; 77% in the experiment on 786-0 renal; 37.6% with COLO 205 colon; 78.6% in the experiment on DU-145 prostate; 47.8% in the experiment with K-562 leukemia. The growth in the experiment on MALME-3M melanoma was 18.3%; with MDA-MB-231 breast, 77.6%; in the experiment on RXF 393 renal, 52.5%; with SF-268 CNS, 73.3%; in the experiment with SF-539 CNS it was 96.5%; with UACC-257 melanoma it was -0.678% (active). Also, in the experiment on M14 melanoma, the growth was 27.3%.
`Cc1c(C(=N)C(C#N)C#N)c(=N)oc2c1ccc1ccccc12`: the growth in the experiment on NCI-H23 lung was 73.2%; in the experiment with NCI-H226 lung it was 95%; in the experiment with NCI-H322M lung, 89.9%; in the experiment with HOP-62 NSCLC, 93.6%; in the experiment with NCI-H460 lung it was 97.4%; in the experiment with HOP-92 NSCLC, 73.1%. The growth with NCI-H522 lung is -3.19% (active); in the experiment with A549/ATCC NSCLC, 92.8%; with 786-0 renal, 94%; in the experiment on COLO 205 colon it was 115%; in the experiment on DU-145 prostate, 103%; in the experiment on K-562 leukemia, 72.8%. In addition, the growth with MALME-3M melanoma was 111%; with MDA-MB-231 breast, 97.9%; with SF-268 CNS, 88.4%; in the experiment with SF-295 CNS it was 96.5%; in the experiment with SF-539 CNS, 94.1%; in the experiment with UACC-257 melanoma, 60.6%. In addition, in the experiment with M14 melanoma, the growth is 88%.
In the case of `COc1ccc(N2CCN(Cc3cc(C(=O)/C=C/c4c[nH]c5ccccc45)ccc3O)CC2)cc1`, the growth is 102% in the experiment with NCI-H23 lung; 100% with NCI-H226 lung; 100% in the experiment on NCI-H322M lung; 89% in the experiment with HOP-62 NSCLC; 106% in the experiment with NCI-H460 lung; 89.9% with HOP-92 NSCLC. For the same compound, the growth in the experiment on NCI-H522 lung is 95.2%; in the experiment on A549/ATCC NSCLC it was 102%; with 786-0 renal, 105%; in the experiment on COLO 205 colon, 107%; with DU-145 prostate it was 114%; with K-562 leukemia it was 101%. Moreover, the growth is 95.6% in the experiment on MALME-3M melanoma; 103% in the experiment on MDA-MB-231 breast; 104% in the experiment with RXF 393 renal; 101% with SF-268 CNS; 96.6% in the experiment on SF-539 CNS; 102% in the experiment on UACC-257 melanoma. Moreover, the growth with M14 melanoma is 102%.
Turning to `COc1ccc(/C=C2\CN(Cc3cn(CCNc4ccnc5cc(Cl)ccc45)nn3)C/C(=C\c3ccc(OC)c(OC)c3)C2=O)cc1OC`, the growth in the experiment on NCI-H23 lung was 48%; in the experiment with NCI-H226 lung, 17%; in the experiment on NCI-H322M lung, 44.7%; in the experiment on HOP-62 NSCLC, -7.73% (active); in the experiment with NCI-H460 lung it was -28.5% (active); with HOP-92 NSCLC it was -16.1% (active). For the same compound, the growth was -67.8% (active) in the experiment with NCI-H522 lung; 22.7% in the experiment with A549/ATCC NSCLC; 15.9% in the experiment on 786-0 renal; 10.1% with COLO 205 colon; 0.0798% (active) in the experiment with DU-145 prostate; 2.21% (active) with K-562 leukemia. Further, the growth in the experiment with MALME-3M melanoma is -27.7% (active); with MDA-MB-231 breast it was -0.28% (active); in the experiment on RXF 393 renal, -52.1% (active); in the experiment with SF-268 CNS, 9.6% (active); in the experiment on SF-539 CNS, -12.5% (active); with UACC-257 melanoma, 5.32% (active). Moreover, the growth in the experiment with M14 melanoma is 3.7% (active).
Take `COc1cc(/C=C/C(=O)c2cccc(-n3cc(-c4cc(OC)c(OC)c(OC)c4)[nH]c3=O)c2)cc(OC)c1OC`: the growth in the experiment on NCI-H23 lung was 6.11% (active); with NCI-H226 lung, 58%; with NCI-H322M lung it was 46%; in the experiment with HOP-62 NSCLC, 42.9%; in the experiment with NCI-H460 lung, -1.97% (active); in the experiment on HOP-92 NSCLC it was -12.2% (active). Also, the growth was -66.8% (active) in the experiment with NCI-H522 lung; 35.1% with A549/ATCC NSCLC; 19% in the experiment with 786-0 renal; -36.1% (active) with COLO 205 colon; 12.5% in the experiment on DU-145 prostate; 0.136% (active) with K-562 leukemia. The growth was 28.9% with MALME-3M melanoma; 35.4% in the experiment on MDA-MB-231 breast; -79.5% (active) in the experiment on RXF 393 renal; 20.9% in the experiment on SF-268 CNS; -86.1% (active) with SF-539 CNS; 37.2% in the experiment on UACC-257 melanoma. Besides, in the experiment on M14 melanoma, the growth is -0.87% (active).
For the compound `O=C(Nc1cccc(-n2cc(-c3ccncc3)c(-c3ccc(Cl)c(O)c3)n2)c1)c1ccccc1`, the growth was 90.8% in the experiment on NCI-H23 lung; 89.6% in the experiment on NCI-H226 lung; 89.2% in the experiment on NCI-H322M lung; 46.7% with HOP-62 NSCLC; 48.7% with NCI-H460 lung; 3.59% (active) in the experiment with HOP-92 NSCLC. In addition, the growth in the experiment with NCI-H522 lung was 42.3%; in the experiment on A549/ATCC NSCLC, 52.6%; in the experiment on 786-0 renal, 76.1%; in the experiment with COLO 205 colon it was 100%; with DU-145 prostate it was 56.9%; in the experiment on K-562 leukemia it was 60.7%. Moreover, the growth in the experiment on MALME-3M melanoma was 53.1%; with MDA-MB-231 breast, 63.2%; in the experiment on RXF 393 renal, 0.59% (active); with SF-268 CNS it was 68.3%; in the experiment with SF-539 CNS, 74.7%; in the experiment on UACC-257 melanoma it was 44.2%. Besides, in the experiment on M14 melanoma, the growth is 54.9%.

The values are drawn from PubChem BioAssay (NCI).
